# The sample as a whole holds a higher share of hits than the screen did.
# ALR inh = human ALR oxidase inhibition via reduced H2O2. P55789. purified ALR, DTT oxidation, H2O2 HRP-luminol luminescence. inhibition, % (no concentration beside the values). 3.8% of 290,000 active. AID 485317;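 active = mean replicate inhibition above about 79%, with every replicate also reaching it, limit read from the data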
# CendR NRP1 mod = alters CendR peptide binding to human NRP-1 | O14786 | FAM-RPARPAR peptide binding to NRP-1, fluorescence polarization | inhibition, % at 25 µM | 0.85% of 360,000 active | AID 602438;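 active = inhibition or corrected inhibition above about 18%, plus a signal ratio from 0.5 to 1.5, limit read from the data, passing the limit was not always enough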
# ERp5 block = inhibitors of human ERp5; AID 651711; 0.05% of 350,000 active; inhibition, % at 9.99 µM; ERp5 insulin aggregation, absorbance 650 nm, 90 min; Q15084;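 active = mean replicate inhibition above about 25%, with every replicate also reaching it, limit read from the data, passing the limit was not always enough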
# Target sequence (Q15084 whole entry, looked up): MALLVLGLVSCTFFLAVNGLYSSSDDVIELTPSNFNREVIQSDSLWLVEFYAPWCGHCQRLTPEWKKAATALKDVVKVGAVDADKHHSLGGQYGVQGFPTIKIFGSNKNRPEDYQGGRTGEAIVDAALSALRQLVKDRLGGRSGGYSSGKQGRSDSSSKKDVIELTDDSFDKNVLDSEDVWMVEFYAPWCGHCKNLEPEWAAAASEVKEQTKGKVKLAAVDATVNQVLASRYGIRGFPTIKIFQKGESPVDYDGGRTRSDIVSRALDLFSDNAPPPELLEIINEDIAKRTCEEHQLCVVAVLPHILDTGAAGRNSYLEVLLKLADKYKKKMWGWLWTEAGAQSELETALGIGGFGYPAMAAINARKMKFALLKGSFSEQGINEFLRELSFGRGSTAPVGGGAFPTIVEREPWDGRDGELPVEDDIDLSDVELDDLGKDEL
# ARNT TACC3 PPI = disrupts binding between human ARNT and TACC3; Q9Y6A5; AlphaScreen His-ARNT PAS-B/GST-TACC3 binding, luminescence; TACC3 fragment carries E629A point mutation; inhibition, % at 9.99 µM; 0.66% of 390,000 active;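 active = mean inhibition of replicates at least 50% and at least half of replicates each reaching 50%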
# PglD DTNB = inhibitors of Campylobacter jejuni PglD acetyltransferase. inhibition, % at 12.5 µM. 0.098% of 360,000 active. AID 602405. purified PglD enzyme, DTNB colorimetric CoA detection; in the data active = inhibition above about 16%, passing the limit was not always enough
# PDI inh = inhibitors of human protein disulfide isomerase. P07237. inhibition, % at 10 µM. 0.052% of 350,000 active. PDI insulin aggregation turbidity, A650, 90 min;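 active = mean inhibition across replicates of 30% or more, whatever share of single replicates reach that level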
# PglD inh SP = blocks Campylobacter jejuni PglD acetyltransferase activity | shares compounds with PglD DTNB | Purified C. jejuni PglD, DTNB absorbance 412 nm | inhibition, % at 20 µM | 320 tested, under 10 active;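 active = mean inhibition across replicates of at least 20% with every single replicate also at 20% or more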;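 also: initial rate of CoA release by acetyl transfer from AcCoA to the UDP-4-amino sugar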
# ARNT Alpha ctr = interferes with AlphaScreen signal, flagging false ARNT-TACC3 hits; AID 651705; His-ARNT PASB-GST AlphaScreen artifact counter-screen, luminescence; shares compounds with ARNT TACC3 PPI; AC50, µM (top dose mostly 68 µM); 50% of 1,200 active;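 active = every separate test run was called active for a drop in luminescence, with AC50 within twice the top valid dose, actives reach about 71 µM in these data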
# Hits are given with their value; . = inactive; ? = inconclusive; / = not tested or not shown; + = active, no number.
SMILES,ALR inh,CendR NRP1 mod,ERp5 block,ARNT TACC3 PPI,PglD DTNB,PDI inh,others
O=C(O)CCn1cc(C=C2C(=O)NC(=S)NC2=O)c(-c2ccccc2)n1,87,.,.,.,/,.,
CCOC(=O)c1c(/N=C/c2c(O)n(-c3cccc(C)c3)c(=O)[nH]c2=O)sc2c1CCCC2,.,.,/,.,/,.,
CCOC(=O)c1cc2c(cn1)[C@@H](CCO)NC2,/,.,.,55,.,.,ARNT Alpha ctr=.
C/C=C/c1ccc(C2[C@@H]3CN(Cc4cccnc4)C[C@H]2N3)cc1 (some centres undefined),/,/,.,/,/,/,
C/C=C/c1ccc(C2[C@H]3CNC[C@@H]2N3CC2CCCCC2)cc1 (some centres undefined),/,/,.,/,/,/,
COc1ccc(-c2cc(=NCCC(=O)O)c3cc(C)ccc3o2)cc1,/,.,.,30,.,.,ARNT Alpha ctr=.
COc1ccc(OC(=O)N(C)C[C@@H]2OCc3ccccc3-c3c(n(C)c4ccccc34)C(=O)N([C@@H](C)CO)C[C@H]2C)cc1,/,/,.,/,/,/,
COc1ccc(CC2C(=O)NC(=O)NC2=O)c(OC)c1,.,.,/,.,.,.,
O=C(O)CCn1cc(C=C2C(=O)NC(=S)NC2=O)c(-c2cc3ccccc3oc2=O)n1,/,.,.,.,/,.,
COc1cc(/C=C2/C(=O)NC(=O)N(c3ccccc3)C2=O)ccc1O,.,.,?,+,/,.,
CCCCn1c(NC(=O)c2ccco2)c(C(=O)OCC)c2nc3ccccc3nc21,.,.,/,30,.,.,ARNT Alpha ctr=.
COC(=O)[C@@H]1[C@@H](CO)[C@@H]2Cn3c(ccc(-c4ccncc4)c3=O)[C@H]1N2S(=O)(=O)c1ccccc1C,/,/,.,.,.,/,
COc1ccc(C#Cc2ccc([C@H]3[C@H](CO)N4CCCCN(C(=O)Cc5cccnc5)C[C@@H]34)cc2)cc1,/,/,27,.,.,/,
O=C1NC(=O)N(Cc2ccco2)C(=O)/C1=C/c1ccc(-c2cccc([N+](=O)[O-])c2)o1,.,.,/,.,.,.,
COC(=O)[C@H]1[C@H](CO)[C@H]2Cn3c(ccc(C4=CCCC4)c3=O)[C@@H]1N2CC1CCCCC1,/,/,.,.,.,/,
CC(=NNC(=S)N1CC2CCC(CC2)C1)c1nccs1,/,.,.,72,/,.,
COC(=O)[C@@H]1[C@@H](CO)[C@@H]2Cn3c(ccc(-c4ccncc4)c3=O)[C@H]1N2S(=O)(=O)c1ccccc1F,/,/,.,.,.,/,
CCC(=O)N1[C@@H]2Cn3c(ccc(-c4cccc(F)c4)c3=O)[C@H]1[C@@H](C(=O)OC)[C@@H]2CO,/,/,.,.,.,/,
Cc1cc(C)cc(N2C(=O)/C(=C\c3ccc(N4CCN(C)CC4)o3)C(=O)NC2=S)c1,.,.,/,/,76,.,PglD inh SP=.
CCCCOCCCn1c(N)c(C(=O)OCCOC)c2nc3ccccc3nc21,.,.,/,68,.,.,ARNT Alpha ctr=.
CC(=O)c1ccc2c(c1)C1C(Cl)C(Sc3ccccc3[N+](=O)[O-])CC1C(C(=O)O)N2 (centres undefined),95,31,/,.,/,.,
CC=Cc1ccc2n(c1=O)C[C@H]1[C@H](CO)[C@@H](C(=O)OC)[C@@H]2N1CC1CC1 (mixture of isomers),/,/,.,.,.,/,
COc1ccc(-c2cc(=Nc3ccccc3)c3cc(C)ccc3o2)cc1,.,.,.,.,.,.,
C[C@@H]1CN([C@H](C)CO)C(=O)c2c(c3ccccc3n2C)-c2ccccc2CO[C@H]1CN(C)C(=O)Oc1ccccc1,/,/,.,/,/,/,
COc1cc2c(c(OC)c1OC)-c1ccc(O)c(=O)cc1[C@@H](N)CC2,.,.,.,58,.,/,ARNT Alpha ctr=.
SMILES,ALR inh,CendR NRP1 mod,ERp5 block,ARNT TACC3 PPI,PglD DTNB,PDI inh,others
c1ccc(CNC2=NCCS2)cc1,.,21,/,.,.,.,
COc1ccc(C#Cc2ccc([C@H]3[C@H]4CN(C(=O)Cc5ccncc5)CCCCN4[C@H]3CO)cc2)cc1,/,/,.,.,.,/,
CCOC(=O)c1cc(CC)sc1/N=C/C1C(=O)NC(=S)NC1=O,97,.,.,.,.,.,
CCCNS(=O)(=O)c1ccc(OCC(=O)N2CCN(Cc3ccc4c(c3)OCO4)CC2)cc1,.,.,/,.,29,.,PglD inh SP=.
O=C(Cc1ccccc1)N1CC2(C1)[C@H](c1ccccc1)[C@H](CO)N2Cc1cccc(Cl)c1,/,/,.,/,/,/,
Cc1cccc(N2C(=O)NC(=O)/C(=C/c3ccc(N4CCOCC4)cc3)C2=O)c1,97,.,.,/,/,.,
Nc1ccc2c(c1)Cc1ccccc1-2,99,.,/,/,.,.,
CC1CN(c2ccc([N+](=O)[O-])cc2Cl)CCN1 (centres undefined),.,.,/,49,.,.,
CC=Cc1ccc2n(c1=O)C[C@@H]1[C@@H](CO)[C@H](C(=O)N(C)C)N[C@H]21 (mixture of isomers),/,/,.,.,.,/,
O=C(O)[C@@H]1[C@@H](CO)[C@@H]2Cn3c(ccc(C4=CCCCC4)c3=O)[C@H]1N2C(=O)Cc1ccccn1,/,/,.,.,.,/,
C[C@H]1CN([C@@H](C)CO)C(=O)c2c(c3ccccc3n2C)-c2ccccc2CO[C@@H]1CN(C)C(=O)Oc1ccccc1,/,/,.,/,/,/,
O=c1[nH]c(=O)n(Cc2ccco2)c(O)c1C=NC1CC1,.,.,/,.,.,.,
COc1ccc(Cc2c(O)[nH]c(=O)[nH]c2=O)c(OC)c1,.,.,.,15,/,.,ARNT Alpha ctr=.
COCCCn1c(N)c(C(=O)NCCC(C)C)c2nc3ccccc3nc21,.,.,/,+,.,.,ARNT Alpha ctr=.
N#Cc1cccc(-c2ccc([C@H]3[C@@H](CO)N4CCCCN(C(=O)Cc5cccnc5)C[C@H]34)cc2)c1,/,/,.,.,.,/,
CCC(C)N1C(=O)NC(=O)C2(Cc3c(ccc4ccccc34)N(C)C2)C1=O (centres undefined),93,.,/,.,.,.,
COc1ccc(C#Cc2ccc([C@H]3[C@@H](CO)N4CCCCN(C(=O)Cc5ccncc5)C[C@H]34)cc2)cc1,/,/,.,/,.,/,
